system: Plasmodium falciparum; test: GSK_TCMDC: Inhibition of Plasmodium falciparum 3D7 in whole red blood cells, using parasite LDH activity as an index of growth. Test compounds present at 2uM; format: functional

SMILES | Inhibition [%]
Cc1cc(-c2ccc(CNCc3ccsc3)cc2)ccc1S(=O)(=O)NCCN1CCCC1.O=C(O)C(F)(F)F | 99
Cl.Cn1ccc(-c2cccc(Nc3ccnc4cc(-c5nccs5)ccc34)c2)n1 | 100
Oc1cc(-c2cccc(C(F)(F)F)c2)nc(Nc2ccc(Cl)c(Cl)c2)n1 | 97
CC(=O)Nc1cccc(C(=O)Nc2cccc(-c3ccc(-c4nc5cc(F)ccc5[nH]4)cc3)c2)c1 | 95
Cl.c1ccc(-c2cc(NCCCCCCCCNc3cc(-c4ccccc4)nc4ccccc34)c3ccccc3n2)cc1 | 100

system: Plasmodium falciparum; test: GSK_TCMDC: Inhibition of Plasmodium falciparum Dd2 in whole red blood cells, using parasite LDH activity as an index of growth. Test compounds present at 2uM; format: functional

SMILES | Inhibition [%]
CCCc1cc(OC)c(CC2c3cc(O)c(C)cc3CCN2C)cc1OC.Cl (stereo not drawn) | 89
Cc1cc(C)c(O)c(-c2cc(C(=O)Nc3ccc(S(=O)(=O)N4CC(C)OC(C)C4)cc3)[nH]n2)c1 (stereo not drawn) | 16
CC(=O)c1sc(Cc2nc3ccccc3s2)nc1C | 88
Cc1ccc2c(=O)cc(CCc3cccc(F)c3F)n(CC(=O)N(Cc3ccc(-c4ccc(C(F)(F)F)cc4)cc3)C3CCN(C)CC3)c2n1.O=C(O)C(O)C(O)C(=O)O | 76
CC(C)c1ccc(CN2CCC(CNC(=O)c3cc(-c4cccc(C(F)(F)F)c4)cs3)C2)cc1.O=C(O)C(F)(F)F (stereo not drawn) | 60
Nc1nccc2ccc(-c3ccnc(NCc4cccnc4)n3)cc12 | 95
CS(=O)(=O)N(c1ccc(F)cc1)c1cc(C(=O)N[C@@H](Cc2ccccc2)[C@H](O)CNCc2cccc(C(F)(F)F)c2)cc(N2CCCC2=O)c1.O=CO | 65
COc1ccc2nccc([C@@H](O)CN3CCC(NC(=O)C(c4ccccc4C)N4CCC(Cc5ccccc5)CC4)CC3)c2c1 (stereo partly drawn) | 97

— ChEMBL document CHEMBL1157539, “Thousands of chemical starting points for antimalarial lead identification” (Nature, 2010)
